ChEMBL document CHEMBL1201862, “PubChem BioAssay data set” (2004)
The campaign covered roughly 28,000 sequences. About 1,300 (4.6%) were called active. No stated cut-off is given here; in the data, active = GI50 up to about 1.1 µM and inactive = higher. For the sample, actives were picked, then their nearest neighbours and some sequences at random. Entries with a potency or affinity are not part of this list.

These substances were tested on MDA-N.
Work on “[Bis(aminomethyl)pentamethylenesilane]dichloropaltinum(II), CHEMBL2146202” yielded a GI50 of 2.42 µM.
Work on “[Bis(aminomethyl)pentamethylenesilane]tetrachloropaltinum(IV), CHEMBL2146204” yielded a GI50 of 0.935 µM.
“[Bis(aminomethyl)dimethylsilane]tetrachloroplatinum(IV), CHEMBL2146190” was tested, and the GI50 was 15.9 µM.
Substance “[Bis(aminomethyl)tetramethylenesilane]tetrachloropaltinum(IV), CHEMBL2146189” has a GI50 of 2.72 µM.
Work on CISPLATIN, CHEMBL11359 yielded a GI50 of 6.18 µM.
Substance “[Bis(aminomethyl)tetramethylenesilane]dichloropaltinum(II), CHEMBL2146205” has a GI50 of 6.89 µM.
